Most compounds without a hit are left out; they make up all but 3.4% or so of the library.
Env fusion inh – inhibitors of HIV Env-mediated cell fusion; HeLa-JRFL Env/CEM21 cell fusion, luciferase; inhibition, % at 12.3 µM; 360,000 compounds, 1.1% hits;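 active means mean replicate inhibition score of at least 50 and every replicate individually at or above 50; inconclusive means only one of the two criteria met; inactive means mean below 50 and not all replicates reaching 50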;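 further: 0% = plate neutral controls and 100% = maraviroc near 300 nM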
MITF TRPM1 HTS – MITF TRPM1 promoter activation in melanoma cells; AID 588334; SK-MEL-5 TRPM1-promoter luciferase, 24 h; % of positive control, neutral wells = 0; 300,000 compounds, 0.75% hits; activation, % at 12.5 µM;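 active means mean activation of at least 80% with every replicate also reaching 80%; inconclusive means mean reaches 80% but some replicate falls short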;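 further: 0% = neutral control wells and 100% = parthenolide positive control wells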
miR-122 sensor – blocks miR-122 activity in Huh7 sensor cells. Huh7 miR-122 Renilla luciferase sensor, 48 h; neutral wells = 0, positive control = 100. activation (reporter increase), % at 12.5 µM. 340,000 compounds, 0.3% hits;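 active means mean replicate activation score at least 90 and every replicate individually at or above 90; inconclusive means only one of the two criteria met; inactive means neither criterion met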;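 further: higher luciferase means less miR-122 activity so hits act as miR-122 inhibitors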
esBAF inh – inhibitors of esBAF chromatin remodeling in mouse ES cells | Bmi1-luciferase knock-in reporter, 24 h; 100% = twice the neutral-well signal | reporter increase, % at 12.5 µM | 350,000 compounds, 2% hits; in the data active means activation above about 40%; inconclusive means no clear call, values can overlap the other calls;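 further: 0% = median of the plate's neutral control wells and 100% = double that signal; a rise in the Bmi1 reporter signal indicates esBAF inhibition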
Wnt bcat act – Wnt/beta-catenin pathway activation; Wnt/beta-catenin reporter cell assay, activator, plate reader; activation, % at 9.35 µM; 300,000 compounds, 1.2% hits; in the data active means activation above about 30%, passing the limit was not always enough; inconclusive means no clear call, values can overlap the other calls;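 further: 0% = neutral control wells and 100% = positive control wells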
Active calls of the source: *; i = inactive; ? = inconclusive; . = no result given; [ ] = remark or other dose.

SMILES	Env fusion inh	MITF TRPM1 HTS	miR-122 sensor	esBAF inh	Wnt bcat act
CCCCSc1nsc(NC(C)=O)n1	-59	91*	3	.	44*
Cc1cccc(NC(=O)C2CCN(S(=O)(=O)c3ccc4c(c3)OCCCO4)CC2)n1	83*	-17	0	1	0
O=c1oc2ccccc2cc1-c1csc(NN=C2CCCC2)n1	0	34	7	.	.
O=P(c1ccccc1)(c1ccccc1)C(c1ccccn1)P(=O)(c1ccccc1)c1ccccc1	66*	.	21	.	0
CCOC(=O)Cc1csc(NC(=O)c2ccc(S(=O)(=O)N(CCOC)CCOC)cc2)n1	3	5	.	.	37*
CCOc1ccc(-n2c(-c3ccc(OC)cc3)c[n+]3c2CCCCC3)cc1	67*	-74	.	.	1
O=C1CCC(c2ccccc2)c2ccccc21 (centres undefined)	-3	.	1	2	52*
COc1ccc(Cc2c(C(C)(C)C)nc3ccc(Br)cn23)c(C)c1	.	.	-5	-1	-1
Oc1[nH]c(=S)sc1C=C1N=c2ccccc2=N1	-33	.	1	26	42*
COc1cccc(-c2cnc3c(c2)C(=O)N([C@@H](C)CO)C[C@H](C)[C@@H](CN(C)C(=O)CN(C)C)O3)c1	-22[16.7 µM]	.	10[16.7 µM]	-6	.
CCN1C(=O)[C@H]2[C@@H](c3ccc(C)cc3)N3C(=O)N(c4cccc(Br)c4)C(=O)[C@@]3(C)[C@H]2C1=O	28	26	-3	-20	-2
CCC(=O)N[C@H]1C=C[C@@H](CC(=O)NCCN2CCCCC2)O[C@@H]1CO	29[16.7 µM]	.	.	-2	.
O=C(Nc1ccc2c3c(cccc13)CC2)c1ccco1	.	34	-2	27	.
COc1ccc(Nc2nc(-c3cccnc3)cs2)c(OC)c1	-10	57	.	57*	3
C[C@H](NC(=O)C[C@@H]1C=C[C@H](NC(=O)C2CCOCC2)[C@@H](CO)O1)c1ccccc1	5[16.7 µM]	.	.	-2	.
Cc1ccc(N(C(=O)Cc2c[nH]c3ccccc23)C(C(=O)NC2CCCCC2)c2ccco2)cc1 (centres undefined)	84*	.	-6	3	0
Cc1oc(C(C)(C)C)cc1C(=O)Nc1ccc2c(c1)OCCO2	.	40	-3	44*	.
C[C@H]1CCCCO[C@@H](CN(C)Cc2ccc(C(=O)O)cc2)[C@@H](C)CN([C@@H](C)CO)C(=O)c2cc(NS(=O)(=O)c3ccccc3)ccc2O1	-5[16.7 µM]	.	6[16.7 µM]	-1	.
CC(C)CC#Cc1ccc2c(c1)O[C@@H](CN(C)C(=O)Nc1ccccc1)[C@H](C)CN([C@H](C)CO)S2(=O)=O	-7[16.7 µM]	.	31[16.7 µM]	-1	.
COc1cccc(NC(=O)Nc2ccc3c(c2)CCC3)c1	-72	65	-3	?	21
OC[C@@H]1[C@H]2c3ccccc3OC1(CO)N=C1SCc3ccccc3CN12	5[16.7 µM]	.	.	.	.
CN1CCN(C(=O)C[C@@H]2CC[C@H]3[C@@H](COC[C@H](O)CN3C(=O)Nc3ccc(Cl)cc3)O2)CC1	.	.	-7[16.7 µM]	11	.
O=C(N[C@H]1CC[C@@H](CCNS(=O)(=O)Cc2ccccc2)O[C@@H]1CO)c1ccccc1F	0[16.7 µM]	.	-13[16.7 µM]	2	.
COc1ccccc1N1CCN(C(=O)c2ccc(-c3nc4ccccc4s3)o2)CC1	.	38	5	24	-2
COc1ccccc1C(=O)Nc1ccc2c(c1)OC[C@@H](C)N(CC1CC1)C[C@@H](C)[C@H](OC)CN(C)C2=O	.	.	5[16.7 µM]	0	.
SMILES	Env fusion inh	MITF TRPM1 HTS	miR-122 sensor	esBAF inh	Wnt bcat act
COc1ccc(-c2cn(CC[C@H]3CC[C@H](NC(=O)CCN4CCCCC4)[C@@H](CO)O3)nn2)cc1	12[16.7 µM]	.	.	1	.
O/C(=C\c1ccc2ccccc2n1)c1ccc(O)cc1O	-301	20	4	-30	43*
Cc1ccc(NC(=O)c2ccc([N+](=O)[O-])cc2)cc1S(=O)(=O)N(C)C	-10	17	4	49*	-1
CCOC(=O)c1sc2nc(-c3ccccc3)ccc2c1N	i	36	.	.	.
C[C@@H]1CN([C@H](C)CO)C(=O)c2cc(C3=CCCC3)cnc2O[C@@H]1CN(C)Cc1ccccc1	-9[16.7 µM]	.	-10[16.7 µM]	1	.
CCNC(=O)C[C@H]1CC[C@@H]2[C@@H](COc3ccc(NC(=O)Cc4cccs4)cc3C(=O)N2C)O1	65*[16.7 µM]	.	-2[16.7 µM]	-1	.
CCCc1cc(C(=O)Nc2cccc(Cl)c2C)no1	-17	50	2	58*	14
Cn1nnnc1SCc1ccc(C(=O)Nc2ccc(Br)cc2)cc1	.	30	.	72*	.
COc1ccc2c3c(n(C)c2c1)[C@@H](CO)N(C(=O)Nc1ccc(F)cc1)CC31CCN(Cc2cccc(F)c2)CC1	82*[16.7 µM]	.	.	.	.
COc1ccccc1NC(=O)c1oc2ccc(C)cc2c1C	.	.	4	48*	5
CC(C)C(NS(=O)(=O)c1ccc2c(c1)C(C)(C)C(=O)N2C)C(=O)NCc1ccccc1Cl (centres undefined)	62*	.	-6	-5	-1
COC(C(=O)Nc1ccnn1C1CCN(C(=O)c2ccc(C=O)cc2)CC1)c1ccccc1 (centres undefined)	-4	9	-2	1	-3
Cc1ccc(S(=O)(=O)n2nc(C)c(Br)c2C)c(C)c1C	.	5	105*	-7	.
O=C(C[C@H]1C[C@H]2c3cc(NC(=O)C4CCC4)ccc3O[C@H]2[C@@H](CO)O1)NCC(F)(F)F	57*[16.7 µM]	.	3[16.7 µM]	2	.
Cc1noc(C)c1S(=O)(=O)Nc1ccc2c(c1)C(=O)N([C@@H](C)CO)C[C@@H](C)[C@@H](CN(C)Cc1ccc(C(=O)O)cc1)OCCCC[C@@H](C)O2	-24[16.7 µM]	.	4[16.7 µM]	5	.
CC(C)Oc1ccc(C(=O)NC2CCS(=O)(=O)C2)cc1 (centres undefined)	.	1	.	2	.
CCCCN=C(C)c1c(O)c2ccccc2oc1=O	.	.	-6	42*	-1
Cc1ccc(S(=O)(=O)N[C@@H]2CC[C@@H](CC(=O)NCCCN(C)C)O[C@@H]2CO)cc1	.	.	.	0	.
C[C@@H]1CN([C@@H](C)CO)C(=O)c2cccc(NC(=O)c3cnccn3)c2O[C@H]1CN(C)Cc1ccc(C(F)(F)F)cc1	26[16.7 µM]	.	152*[16.7 µM]	-18	.
CC(C)NC(=O)N(C)C[C@H]1Oc2ccc(NS(=O)(=O)c3cn(C)cn3)cc2C(=O)N([C@H](C)CO)C[C@H]1C	17[16.7 µM]	.	-5[16.7 µM]	-3	.
COc1cccc(S(=O)(=O)Nc2ccc3c(c2)C(=O)N(C)[C@@H]2CC[C@H](CC(=O)O)O[C@H]2CO3)c1	-21[16.7 µM]	.	13[16.7 µM]	-5	.
CO[C@@H]1CN(C)C(=O)c2cc(NC(=O)NC(C)C)ccc2OC[C@@H](C)N(C)C[C@H]1C	.	.	-1[16.7 µM]	0	.
COc1ccccc1OCC(=O)Nc1nc(C)c(C)s1	-59	85*	9	30	35*
COCCn1c(C)cc(/C=C2/SC(=O)N(C(C)C(=O)OC)C2=O)c1C (centres undefined)	-68	97*	.	66*	-2
CCN(CC)c1ccc(NC(=O)/C=C\c2ccccc2Cl)cc1	.	96*	-4	37	.
Nc1c(C(=O)O)sc2nc3c(cc12)CCCC3	-3	.	-1	.	15
C[C@@H]1CCCCO[C@@H](CN(C)S(=O)(=O)c2ccc(F)cc2)[C@@H](C)CN([C@@H](C)CO)C(=O)c2cc(NC(=O)c3ccccc3)ccc2O1	-4[16.7 µM]	.	-6[16.7 µM]	1	.
Nc1nc(CSc2ccccn2)nc(Nc2ccccc2)n1	-180	152*	-12	52*	43*
COc1nc(C)ccc1-c1noc(-c2cccs2)n1	-104	.	4	.	-3

Assay outcomes (PubChem)
